The list is not random: actives were taken first. Their share in the collection is about 17%.
DT40 TDP1 no CPT: qHTS for Inhibitors of human tyrosyl-DNA phosphodiesterase 1 (TDP1): qHTS in cells in absence of CPT; DT40 Tdp1-/- hTDP1 cells, no CPT, ATP luminescence, 48 h; Potency, µM (titrated, usually from 46.2 µM), without a hit: top-dose activity change, negative = growth inhibition, actives largely listed as inhibitors; actives 15% (n = 420,000); AID 686978, 2013; also: % is scaled to controls: 0 for no effect and ±100 for the full control effect; nearly all actives have a fitted effect of over 55% in size
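Camptothecin absent (DMSO only). Human TDP1-complemented DT40 knockout cells, 400 cells/well, 37 °C for minimum 48 hr; ATP measured via CellTiter-Glo, 30 min dark incubation, luminescence.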
TGFb SMAD3 inh: blocks TGF-b signaling | HepG2 CAGA-GFP TGF-b/SMAD3 reporter, GFP fluorescence, 18 h; TGF-beta stimulated, 500 pg/mL final | Potency, µM (series often up to 46.1 µM), inactives show at the top dose activity, negative = inhibition, hits mostly inhibitors | actives 1.2% (n = 410,000); also: % is scaled to controls: 0 for no effect and ±100 for the full control effect; nearly all actives have a fitted effect of over 65% in size
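Inhibition was scored as loss of TGF-beta-induced (500 pg/mL final, 18 hours, 37 degrees C) GFP in HEPG2 cells carrying a CAGA-GFP reporter, in DMEM with 1% FBS. Well GFP was summed per cell; Activity was normalised to unstimulated and stimulated DMSO wells, then concentration-response fitting.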
ATXN2 expr inh: ATXN2 expression inhibition. HEK-293 ATXN2-luciferase reporter, luminescence, 24 h. Potency, µM (series often up to 57 µM), inactives show at the top dose activity change, negative = inhibition, usual class: inhibitors. actives 0.72% (n = 360,000). AID 1745845; also: % is scaled to controls: 0 for no effect and ±100 for the full control effect; nearly all actives have a fitted effect of over 55% in size
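ATXN2-luciferase reporter cells (luciferase flanked by upstream and downstream ATXN2 gene portions) were treated 24 h at 37 °C with compounds at up to 57 uM. SteadyGlo luminescence gave expression; GF-AFC fluorescence gave viability.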
HepG2 viability: kills HepG2 cells in TGF-b inhibitor counter-screen; HepG2 CAGA-GFP viability, ATP luminescence, 18 h; Potency, µM (titrated, usually from 46.1 µM), for inactives: top-dose activity change, negative = cytotoxicity, hits mostly cytotoxic; actives 0.76% (n = 410,000); AID 588856
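HepG2 CAGA-GFP cells (1000/well, DMEM with 1% FBS) received compound, then TGF-beta at 500 pg/mL final, and were incubated 18 hours at 37 degrees C. Viability was read by CellTiter-Glo luminescence. Media-only wells were set as complete cell-killing and DMSO as no toxicity.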
ATXN viability: viability counter-screen for ATXN expression inhibitors; AID 651635; S2 cells (HEK-293 line with an ATXN2-luciferase reporter) viability, CellTiter-Fluor protease fluorescence, 24 h; Potency, µM (doses to about 56.7 µM), most hits filed as cytotoxic; actives 0.49% (n = 400,000); also: nearly all actives have a fitted effect of over 40% in size
DT40 TDP1 CPT: DT40-hTDP1 cell growth loss with CPT; chicken DT40 Tdp1-/-;hTDP1 cells + 20 nM CPT, ATP luminescence, 48 h; Potency, µM (top dose mostly 46.2 µM), for inactives: top-dose activity change, negative = growth inhibition, usual class: inhibitors; actives 12% (n = 420,000); AID 686979; also: % is scaled to controls: 0 for no effect and ±100 for the full control effect; nearly all actives have a fitted effect of over 55% in size
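Chicken DT40 Tdp1-/- cells complemented with human TDP1, 400 cells/well, exposed to compounds plus 20 nM camptothecin for at least 48 h at 37 C; viability read as ATP content by CellTiter-Glo luminescence.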
Active calls of the source: *; i = inactive; ? = inconclusive; / = no result shown; [ ] = dose if it differs, or a comment. Calls follow the shape of the dose curve; as a rule, active = well fitted curve in the direction sought with a large enough effect; inconclusive = small, poorly fitted or top-dose-only effect, or another doubt; inactive = no such curve, though single readings can be large; an effect the other way counts as inactive or inconclusive. Potency is read from the fitted curve at half-maximal effect.

SMILES | DT40 TDP1 no CPT | TGFb SMAD3 inh | ATXN2 expr inh | HepG2 viability | ATXN viability | DT40 TDP1 CPT
COC(=O)c1cc(CNC(=O)c2ccccc2OC)cc(NC(=O)c2ccccc2F)c1 | 16µM* | / | / | / | ? | 21µM*
COc1ccc(Nc2nnc(-c3ccc(C)c(S(=O)(=O)NCc4nc5ccccc5[nH]4)c3)c3ccccc23)cc1 | 10µM* | 7.9µM* | ? | 35% | ? | 21µM*
Cc1cc(NC(=O)c2cc3n(n2)C(C(F)(F)F)CC(c2ccco2)N3)n(-c2ccccc2)n1 (stereo unspecified) | 15µM* | 18% | -7% | -46% | i | ?
COc1ccccc1NC(=O)Cn1cc(C(=O)c2ccco2)c2ccccc21 | -10% | -22% | -6% | -6% | i | -5%
Cc1ccc(NCCC(=O)c2ccccc2)cc1Cl | 15µM* | 0% | 28% | -22% | i | 10µM*
NC1=NC[C@H](Cc2ccc(O)cc2)N1CCc1cccc2ccccc12 | 15µM* | 24% | 8% | 11% | i | 18µM*
C=C1C(=O)C23CCC4C(C)(C(=O)OC)CCCC4(C)C2CCC1(O)C3 (stereo unspecified) | 0.52µM* | 3.2µM* | ? | 2.8µM* | 5.3µM* | 0.65µM*
COc1cc(=O)n2c(c1C(=O)N(C)Cc1nonc1C)CCN(Cc1cc(C)c(C)cc1C)CC2 | ? | / | / | / | i | ?
COC(=O)[C@@]12CCCCN1[C@H](c1ccc(-c3ccc4c(c3)OCO4)cc1)[C@H]1C(=O)N(C)C(=O)[C@H]12 | 23µM* | -7% | -18% | -16% | ? | 13µM*
O=C(CSc1ccccc1)Nc1ccncc1 | ? | 0% | 7% | 3% | i | ?
COC(=O)c1c(C)c2c(C)cc3ccccn3c-2c1C(=O)OC | 29µM* | ? | -13% | -15% | ? | ?
Cc1nn(C)c(C(=O)Sc2ccccc2)c1[N+](=O)[O-] | 23µM* | ? | -15% | -6% | i | ?
CCOC(=O)CN1CCC(c2cc(-c3ccc(Cl)cc3)n[nH]2)CC1 | ? | ? | -13% | -63% | i | ?
CSc1ncc(CN2CCN(C(C)C)C(CCO)C2)cn1 (stereo unspecified) | -4% | -2% | / | 9% | i | 0%
CCc1nn2c(=O)cc(COC(=O)c3ccccc3NC(=O)COc3ccccc3C)nc2s1 | 5.2µM* | 0% | / | -1% | / | 4.1µM*
CCC(C)c1ccc(NC(=S)Nc2ccc(OC)cc2)cc1 (stereo unspecified) | 16µM* | ? | 10% | -20% | i | 23µM*
CC(=O)c1ccccc1S(=O)(=O)N1CCN(c2nc(-c3cccs3)nc3ccccc23)CC1 | 7.1µM* | / | / | / | / | 8.9µM*
CC(=O)Oc1ccc(C(=O)Nc2cc(NC(=O)c3ccc(OC(C)=O)cc3)cc(C(=O)NC(C)(C)C)c2)cc1 | 26µM* | ? | 1% | -35% | i | 21µM*
COCCCNC(=O)C[C@@H]1C[C@@]2(C(=O)OC)CCCCC=C2N(Cc2ccco2)C1=O | 0% | / | -1% | / | i | 1%
Nc1ccccc1SC(CC(=O)c1ccccc1)c1ccc([N+](=O)[O-])cc1 (stereo unspecified) | 16µM* | ? | / | -64% | ? | 15µM*
CNC(=O)CSCc1cnn(-c2ccccc2)c1-n1cccc1 | -17% | 5% | 2% | -1% | i | 6%
N#C/C(=C\C=C\c1ccccc1)C(=O)NCc1ccco1 | ? | ? | 9% | -28% | ? | -8%
CC1(C)Cc2c(sc3nc(-c4ccccc4)n(N)c(=O)c23)CO1 | -31% | -15% | 19% | -28% | i | -37%
CCCN(C(=O)c1cc(S(=O)(=O)N(C)c2ccc(OCC)cc2)ccc1C)C1CCS(=O)(=O)C1 (stereo unspecified) | 26µM* | -6% | -19% | 0% | i | ?
COCCN(C(=O)CSc1nnc(Nc2ccccc2F)s1)c1c(N)n(Cc2ccccc2)c(=O)[nH]c1=O | -10% | 3% | 16% | -6% | i | -7%
SMILES | DT40 TDP1 no CPT | TGFb SMAD3 inh | ATXN2 expr inh | HepG2 viability | ATXN viability | DT40 TDP1 CPT
CCn1cc(-c2cc(C(=O)O)c3ccccc3n2)cn1 | ? | 1% | ? | -60% | i | 9.2µM*
Cc1ccc(N(Cc2ccccc2)C(=O)c2ccc(S(=O)(=O)N3CCOCC3)cc2)cc1 | 18µM* | -25% | 6% | 12% | i | ?
COC(=O)C1C(c2ccc(OC)cc2)C(C(=O)OC)S(=O)(=O)C(CCN2CCCCC2)S1(=O)=O (stereo unspecified) | 4% | 2% | -7% | -16% | i | 0%
C#CC[N+](C)(C)C(C#Cc1ccccc1)CC=C (stereo unspecified) | 18µM* | 0% | 27% | -52% | i | 12µM*
CSc1ccc(NC(=O)NCCCN2CCN(c3ccccc3F)CC2)cc1 | 21µM* | 2% | -20% | -22% | i | 21µM*
COc1cccc(/C=C2\Oc3cc(OCC(=O)N4Cc5ccccc5C[C@H]4C(=O)O)ccc3C2=O)c1 | ? | 11% | 5% | 2% | i | -29%
CC(C)(C)n1ncc2c(=O)n(Cc3ccccc3CS(=O)(=O)c3ccccc3)cnc21 | / | -9% | / | -27% | / | /
O=C(Nc1cccc2c1CCCC2)c1ccc(Cl)c([N+](=O)[O-])c1 | 16µM* | 0% | -8% | -9% | i | ?
CCCOc1c(Br)cc(C(=O)OCc2cc(=O)n3ccsc3n2)cc1OC | 10µM* | 15% | / | 10% | i | 5.8µM*
Cc1cc(C)c(NC(=O)c2oc3c(c2C)-c2[nH]ncc2CC3)c(C)c1 | 21µM* | -5% | / | -19% | / | 16µM*
O=C(COC(=O)C1COc2ccccc2O1)NC(=O)Nc1ccc2c(c1)OCCO2 (stereo unspecified) | -5% | 2% | 30% | 1% | i | -2%
O=C(NCC1CCC2(CCN(Cc3ccccc3O)CC2)O1)C1CCCO1 (stereo unspecified) | -11% | / | / | / | i | -6%[9.04 µM]
CC(=O)N1c2ccc(S(=O)(=O)N(C)CC(=O)NCc3ccc(C)cc3)cc2CC1C (stereo unspecified) | -7% | -11% | -6% | 2% | i | -20%
CCOc1ccc(Nc2nc3cc(Cl)c(Cl)cc3nc2-n2nc(C)cc2C)cc1 | 4% | 55% | 3% | 5% | i | 3%
